Most compounds without a hit are left out; they make up all but 14% or so of the library.
HCMV inh: blocks human cytomegalovirus replication | activity change, negative = inhibition, % at 57.5 µM | HFF cells, HCMV-luciferase reporter, 72 h; hits give low values | 4.5% of 410,000 active; in the data active means activity change below about -60%; inconclusive means no clear call, values can overlap the other calls; inactive means above about -39%
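After 16 h attachment at 37C, HFF cells received test compound and HCMV-luciferase (1 PFU/cell); reporter luminescence read 72 h later, data normalized against buffer-only and known inhibitor Salinomycin.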
FBPA Giardia inh: blocks Giardia fructose-bisphosphate aldolase activity; A8B2U2; purified Giardia FBPA; Potency, µM (top dose mostly 59.6 µM), usual class: inhibitors; 0.71% of 290,000 active; AID 2451; further: nearly all actives have a fitted effect of over 55% in size
Target sequence (A8B2U2 whole entry, looked up): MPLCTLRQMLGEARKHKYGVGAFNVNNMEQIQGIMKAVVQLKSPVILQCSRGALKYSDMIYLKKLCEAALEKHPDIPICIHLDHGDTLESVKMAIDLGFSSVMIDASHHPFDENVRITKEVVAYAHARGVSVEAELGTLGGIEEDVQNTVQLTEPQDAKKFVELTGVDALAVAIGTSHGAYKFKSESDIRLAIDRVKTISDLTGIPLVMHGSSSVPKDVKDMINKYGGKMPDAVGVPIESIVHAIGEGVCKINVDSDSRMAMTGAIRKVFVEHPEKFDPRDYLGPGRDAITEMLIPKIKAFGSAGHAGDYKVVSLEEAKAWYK
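Giardia FBPA (40 nM reagent) was preincubated 10 min at RT with compound (up to 57.5 uM final), then substrate plus GAPDH/TPI/NAD/arsenate coupling system with diaphorase/resazurin was added; resorufin fluorescence (525/598 nm) was read after 20 min.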
Sm TGR block: S. mansoni TGR enzyme inhibition; Q962Y6; purified TGR, DTNB reduction, TNB absorbance 405 nm; Potency, µM (titrated, usually from 114 µM), usual class: inhibitors; 3% of 360,000 active; further: nearly all actives have a fitted effect of over 60% in size
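TGR 20 nM + NADPH 100 uM (dispensed conc.), cpd preinc 15 min RT; start with NADPH (500 uM addition) then DTNB (15 mM addition). Kinetic TNB absorbance, 405 nm filter. Four-parameter Hill fit across titration.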
Pf growth 48h: P. falciparum growth inhibition at 48 hours (one generation). AID 504832. 5.9% of 310,000 active. Potency, µM (titrated, usually from 28.7 µM), usual class: inhibitors. P. falciparum luciferase growth in erythrocytes, 48 h
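A one-generation exposure of luciferase-tagged malaria parasites in RPMI 1640/Albumax erythrocyte culture, 37 C and 5% CO2. Inhibition is inferred from decreased luminescence after adding detection reagent.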
Pf growth 96h: inhibits malaria parasite growth, 96 h; P. falciparum luciferase reporter growth, 96 h; Potency, µM (series often up to 28.7 µM), usual class: inhibitors; AID 504834; 6.9% of 320,000 active
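96 h incubation, 37 C, 5% CO2, of luciferase-reporter P. falciparum-infected RBCs (2% hematocrit, 0.05% parasitemia final) with test compounds; endpoint luminescence.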
Numbers stand for hits; - = inactive; ? = inconclusive; . = no result given; [ ] = remark or other dose. Unless noted, the call rests on the fitted dose curve; in most records, active means well fitted curve in the direction sought with a large enough effect; inconclusive means small, poorly fitted or top-dose-only effect, or another doubt; inactive means no such curve, though single readings can be large; an effect the other way counts as inactive or inconclusive.

SMILES	HCMV inh	FBPA Giardia inh	Sm TGR block	Pf growth 48h	Pf growth 96h
O=C(CCNC(=O)N1CC(=O)Nc2ccccc21)NCc1ccc(Cl)cc1	-	.	.	.	.
CC1=Nc2ccccc2/C1=C/c1c(O)[nH]c(=O)[nH]c1=O	-	-	-	-	2.1µM
CCOc1ncccc1C(=O)Nc1ccc(Cl)c(S(=O)(=O)N2CCCC2)c1	?	-	-	?	?
Cc1ccc(CN2C(=O)N(c3ccc(F)cc3)C(=O)C2CC(=O)Nc2ccc(Cl)cc2)cc1 (centres undefined)	-	.	-	.	.
COc1ccc(-c2nnc3ccc(SC(C(C)=O)C(C)=O)nn23)cc1OC	-	-	-	9.28µM	?
COc1ccc(S(=O)(=O)NCc2cc(-c3ccccc3Cl)no2)cc1	-	-	-	10µM	-
c1ccc2c(c1)CCN(c1ncnc3c1[nH]c1ccccc13)C2	-66	-	-	5.2µM	7.4µM
CCOc1cc(N2CCOCC2)c(OCC)cc1NC(=O)c1ccc2ccccc2n1	-	?	-	13.1µM	?
O=C(NC1CCCCC1)c1ccc2c(c1)N(Cc1cccc(Cl)c1)C(=O)c1ccccc1S2(=O)=O	-	.	-	.	.
CC1=Nc2cc(C(=O)N3CCCCC3)ccc2Sc2ccc(C)cc21	-	-	-	9.3µM	-
CCCn1cc(S(=O)(=O)c2ccc(OC)cc2)c(=O)c2cc(OCC)ccc21	-	.	-	-	?
O=C(NCC1CCCO1)Nc1ccc2c(c1)OCO2 (centres undefined)	-	-	-	-	?
COC(=O)CCN(Cc1ccc(OC)cc1OC)S(=O)(=O)c1ccccc1Br	-	.	.	.	.
C#CCOCCOCCOCCNc1nc(N2CCN(C(=O)CCCCCCCCCCNC(=O)[C@H](CCCCN)n3cc(CCCC(=O)O)nn3)CC2)nc(N2CCN(C(=O)CCCCCCCCCCNC(=O)[C@H](CCCN=C(N)N)n3cc(C[C@@H](C)CC)nn3)CC2)n1	.	.	-	10µM	13µM
O=C(Nc1ccncc1)Nc1cc(Cl)ccc1Cl	-	-	-	?	-
CCOC(=O)C1(c2ccccc2)CCN(CCC(=O)Nc2ccc(C(=O)OC)cc2)CC1	-	.	-	5.2µM	9.3µM
Cc1cccc(NC(=O)c2nc[nH]c2C(=O)Nc2cc(Br)ccc2F)c1	-88.4	.	.	.	.
O=C(NCC1CCN(Cc2cccc(F)c2)CC1)c1cc2ccc3cccnc3c2[nH]1	-	.	-	.	.
CSCC[C@H](NC(=O)[C@H](CC(C)C)NC(=O)CNC(=O)[C@H](Cc1ccccc1)N(C)C(=O)[C@H](Cc1ccccc1)NC(=O)[C@H](CC(=O)O)NC(=O)[C@@H](N)CC(=O)O)C(N)=O	.	-	.	.	.
N#C/C(=N\Nc1ccc(Cl)c(Cl)c1)C(=O)C1CC1	-100	-	-	-	-
OCCC1CN(Cc2c(F)cccc2Cl)CCN1C1CCCC1 (centres undefined)	-	-	-	-	13µM
CCOC(=O)C1(Cc2ccccc2C)CCCN(Cc2cc(OC)c(O)c(OC)c2)C1 (centres undefined)	-	?	4.5µM	?	-
c1ccc(Cn2c[n+](Cc3ccccc3)c3ccccc32)cc1	-	.	-	?	6.6µM
N#C/C(=C\c1ccco1)Sc1nc2ccccc2s1	-	-	40µM	-	-
CCOC(=O)c1c(NC(=O)c2ccccc2)sc2c(O)c(CN(CC)CC)ccc12	-	-	-	1.85µM	-
SMILES	HCMV inh	FBPA Giardia inh	Sm TGR block	Pf growth 48h	Pf growth 96h
Cc1cccc(CCNC(=O)C2CCN(S(=O)(=O)c3ccccc3)CC2)c1	-68	-	-	?	?
O=C1CCCN1CCC1CCN(C2CC(=O)N(Cc3ccc(N4CCCC4=O)cc3)C2=O)CC1 (centres undefined)	-	-	18µM	?	.
COC(=O)c1cc(Br)c(=O)n(Cc2ccc3c(c2)OCO3)c1	-	-	-	?	9.3µM
CC(C)C(c1nnnn1C1CCCCC1)N1CCCc2ccccc21 (centres undefined)	-	-	-	9.3µM	-
COC(=O)CC1c2cc(OC)c(OC)cc2CCN1C(=O)Nc1ccc(C)cc1Cl (centres undefined)	-	.	-	.	.
COc1ccc(NS(=O)(=O)c2ccc(C)c(C(=O)NNC(=O)c3ccccc3O)c2)cc1	-	.	-	-	-
O=C(NNS(=O)(=O)c1ccccc1)c1cc2cc3ccccc3nc2s1	-	-	-	?	-
COc1cccc(CNc2nc3cc(-c4ccc(F)cc4)sc3c(=O)n2C)c1OC	-71.4	.	.	.	.
CCNS(=O)(=O)c1ccc(CCC(=O)N2CCN(C(=O)OCC)CC2)cc1	-	-	-	-	?
CCC1=Nc2cc(C(=O)NC3CCCC3)ccc2Sc2ccc(Br)cc21	?	.	-	.	.
NNC(=O)c1cccn(Cc2cccc(C(F)(F)F)c2)c1=O	.	-	-	?	?
COc1ccc(-c2cn[nH]c2-c2ccc(OCc3ccc(F)cc3)cc2O)cc1OC	?	-	-	10.4µM	-
Cc1ccc(S(=O)(=O)N2CCC(C(=O)NC3CCCCCC3)CC2)cc1	-	-	-	-	-
CC(C)OC(=O)N(C)C[C@@H]1OCc2cnnn2CCCC(=O)N([C@@H](C)CO)C[C@H]1C	-	.	.	.	.
CC(=O)c1ccc(NC(=O)c2noc3c2CSc2ccccc2-3)cc1	-	.	-	.	.
COc1ccc(S(=O)(=O)N2CCC(C(=O)NCc3ccncc3)CC2)cc1	-	.	-	-	-
COc1cc(CN2CCNC(=O)C2CC(=O)N2CCCN(C(C)=O)CC2)cc(OC)c1 (centres undefined)	.	.	31.6µM	-	-
CCN(CC(=O)Nc1ccccc1C(F)(F)F)CC(=O)c1[nH]c(C)c(C(C)=O)c1C	-	.	.	.	.
COc1cc(S(=O)(=O)N2CCOCC2)ccc1NC(=O)COC(=O)CC12CC3CC(CC(C3)C1)C2	?	-	-	.	8.3µM
CC[C@H](C)[C@H]1CNC(=S)N1CC1CCN(CC)CC1	-	.	.	.	.
CC(NC(=O)c1cccc(S(=O)(=O)N2CCN(C)CC2)c1)c1ccc(Cl)cc1Cl (centres undefined)	-	.	-	?	-
COc1cc2nc(=S)n3[nH]c(COc4ccccc4C)nc3c2cc1OC	-	-	-	?	-
Cc1ccc(NC(=O)C2CCN(c3cnccn3)CC2)cc1	-	-	-	-	?
CN1C(=O)Cc2cc(S(=O)(=O)CCC(=O)Nc3ccc(Cl)cc3)ccc21	-	.	-	.	.
CN(C)c1oc(/C=C/c2cccs2)nc1S(=O)(=O)c1ccccc1	?	-	35µM	?	?
SMILES	HCMV inh	FBPA Giardia inh	Sm TGR block	Pf growth 48h	Pf growth 96h
CSCc1cc(N2CCOCC2)nc(SCc2ccc(Cl)c(Cl)c2)n1	-	-	-	?	?
CN(CC(=O)Nc1ccccc1Cl)C(=O)CN1C(=O)C2CC=CCC2C1=O (centres undefined)	-	.	.	.	.
CSc1ccc(S(=O)(=O)N2CCC(C(=O)Nc3ccc(C(N)=O)cc3)CC2)cc1	-	-	-	-	4.7µM
COc1ccccc1-c1cn[nH]c1-c1ccc(OCc2ccc([N+](=O)[O-])cc2)cc1O	-	-	-	?	-
COc1ccc(C(=O)N2CCC3(CC2)CCN(C(c2ccccc2)c2ccccc2)CC3)cc1	.	-	.	.	.
CCN(CC)C(=O)C1CCN(Cc2cn(C)nc2-c2ccc(Oc3ccccc3)cc2)CC1	-	-	-	7.38µM	-
Oc1ccc(-c2nc3ccccn3c2Nc2ccc3c(c2)OCCO3)cc1	-	.	-	.	.
Cc1ccccc1NS(=O)(=O)c1nnc(NC(=O)c2ccco2)s1	-	.	-	.	.
COc1ccc(C(=O)C2CCCN(C(=O)c3csc(C(C)=O)c3)C2)c(C)c1 (centres undefined)	-	.	-	-	-

Assay outcomes from PubChem.
